High-throughput results as filed in PubChem.
uPA surface inh: inhibitors of cell surface uPA generation | AID 540303 | Potency, µM (top dose mostly 38.3 µM), for inactives: at the highest dose activity change, negative = inhibition, actives largely listed as inhibitors | actives 0.31% (n = 330,000) | cell surface uPA generation assay, qHTS; active = well fitted inhibition curve with a large enough effect; inconclusive = small, poorly fitted or top-dose-only effect; inactive = no such curve, though single readings can be large or run the other way; tested in mouse RAW 264.7 cells; note: % is set by controls: 0 for no effect and ±100 for the full control effect; nearly all actives have a fitted effect of over 55% in size
a7 integrin act: activates integrin-mediated alleviation for muscular dystrophy; alpha7betagal myoblasts, beta-gal FDG fluorescence, 48 h; Potency, µM (highest dose often 38.3 µM), for inactives: top-dose activation, usual class: activators; actives 0.064% (n = 350,000);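 note: 100% = response of the positive control SU9516; nearly all actives have a fitted effect of over 60% in size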
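alpha7betagal+/- myoblasts (passage 13, 250/well) treated 48 h at 37C with compounds at 1:260 dilution of DMSO stock. Lysed, then beta-galactosidase activity read as FDG fluorescence (ex 480/em 540) after 30 min, with pre-read for autofluorescence.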
BCR signal inh: blocks chronic active B-cell receptor signaling. ABC-DLBCL IkBa-CBG/CBR reporter, luminescence ratio, 4 h. Potency, µM (doses to about 46.1 µM), for inactives: at the highest dose activity change, negative = inhibition, actives largely listed as inhibitors. actives 0.05% (n = 340,000); active = well fitted inhibition curve with a large enough effect in the signal ratio, with a control signal flat, not every such curve was filed as active; inconclusive = small, poorly fitted or top-dose-only effect, or effect the other way, or a change in a side signal; the % refers to the signal ratio;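 note: plate controls were basal doxycycline-induced cells for no effect and cells given 10 µM MG132 for full effect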
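Concentration-response series (up to 46 uM) were applied to TMD8 dual-reporter cells for 4 h at 37C with doxycycline. Green/red ratio, after filter-overlap correction, defined %Activity; red signal alone was normalised to basal cells and zero luminescence.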
RORg inh: blocks mouse ROR gamma transcriptional activity | Potency, µM (titrated, usually from 53.6 µM), for the others: at the highest dose activity change, negative = inhibition, hits mostly inhibitors | P51450 | actives 5.4% (n = 310,000) | Drosophila S2 Gal4-RORgamma UAS-luciferase reporter, 20 h; note: % is set by controls: 0 for no effect and ±100 for the full control effect; nearly all actives have a fitted effect of over 60% in size
Target sequence (P51450 whole entry, looked up, the tested form may be a part): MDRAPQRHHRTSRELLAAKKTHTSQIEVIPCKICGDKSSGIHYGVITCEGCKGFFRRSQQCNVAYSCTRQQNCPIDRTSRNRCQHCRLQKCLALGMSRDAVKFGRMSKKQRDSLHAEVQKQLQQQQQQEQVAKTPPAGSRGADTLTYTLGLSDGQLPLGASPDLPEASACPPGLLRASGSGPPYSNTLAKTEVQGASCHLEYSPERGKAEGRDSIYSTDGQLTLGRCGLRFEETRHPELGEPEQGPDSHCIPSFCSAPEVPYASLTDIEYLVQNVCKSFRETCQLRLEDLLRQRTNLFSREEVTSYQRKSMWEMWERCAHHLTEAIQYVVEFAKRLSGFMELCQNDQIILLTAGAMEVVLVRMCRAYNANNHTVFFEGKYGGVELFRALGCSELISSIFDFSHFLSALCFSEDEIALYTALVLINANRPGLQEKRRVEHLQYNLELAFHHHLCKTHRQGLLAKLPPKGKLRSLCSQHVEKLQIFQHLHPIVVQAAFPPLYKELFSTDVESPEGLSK
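Using a luciferase readout, inhibitors were identified by reduced reporter activity in Drosophila cells coexpressing a copper-inducible Gal4–ROR gamma fusion and UAS-driven Photinus luciferase, incubated 20 hr after 700 uM copper sulfate.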
Gal4-VP16 FLuc: counter-screen for ROR gamma inhibitors: Gal4-VP16 reporter. Drosophila S2 Gal4-VP16 UAS-luciferase, luminescence, 20 h. Potency, µM (highest dose often 53.6 µM), inactives show at the highest dose activity, negative = inhibition, usual class: inhibitors. actives 3.5% (n = 310,000). AID 2546;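 note: Gal4-VP16 expression switched on by copper sulfate through the metallothionein promoter; % is set by controls: 0 for no effect and ±100 for the full control effect; nearly all actives have a fitted effect of over 50% in size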
Mito fusion act: blocks mitochondrial division or promotes mitochondrial fusion; Potency, µM (doses to about 46.1 µM), for inactives: top-dose growth rescue (activation), most hits filed as activators; S. cerevisiae fusion-defective mutant growth rescue, CellTiterGlo 48 h; AID 485298; actives 0.23% (n = 320,000); note: % of control where 0% means no effect; nearly all actives have a fitted effect of over 45% in size
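Read-out: ATP-based luminescence (CellTiterGlo, 10 min ambient) reporting growth of fusion-defective ts yeast after 48 hours at 37C on glycerol/ethanol YPEG medium in the presence of compound.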
* marks the source's active call; other numbers are inactive results; ? = inconclusive; / = no result shown; [ ] = dose if it differs, or a comment. Most compounds without a hit are left out; they make up all but 5.5% or so of the library. Unless noted, calls come from the whole dose curve; as a rule, active = well fitted curve in the direction sought with a large enough effect; inconclusive = small, poorly fitted or top-dose-only effect, or another doubt; inactive = no such curve, though single readings can be large; an effect the other way counts as inactive or inconclusive. Potency is the fitted concentration of half-maximal effect.

SMILES	uPA surface inh	a7 integrin act	BCR signal inh	RORg inh	Gal4-VP16 FLuc	Mito fusion act
COc1ccccc1/C=C/C(=O)c1c2c(c(C)[nH]c1=O)CCCC2	?	-39%	?	5.6µM*	4.5µM*	-2%
Cc1ccccc1C(=O)NC(=S)Nc1ccccc1C(F)(F)F	2%	-18%	?	0.79µM*	?	-9%
COc1ccc(CCNC(=O)Cc2ccc(OCc3ccccc3)c(OC)c2[N+](=O)[O-])cc1OCc1ccccc1	-3%	-29%	?	?	3.2µM*	9%
COc1ccc(/C=C/c2ccc3c(Br)ccc(O)c3n2)cc1	-4%	-40%	?	3.2µM*	3.5µM*	-16%
Cc1cc(C)c2nc(NNC(=O)c3ccc(S(=O)(=O)N4CC(C)CC(C)C4)cc3)sc2c1 (centres undefined)	?	-46%	0%	2µM*	7.9µM*	-5%
COc1cc(O)c(C(=O)/C=C/c2ccccc2)c(OC)c1	8.9µM*	-15%	?	?	?	8%
CC(=O)Nc1ccc(C(=O)N/N=C/c2cc(Br)cc(Br)c2O)cc1	3%	0%	3%	5µM*	-25%	-5%
CN1[C@H](Cc2ccccc2)C=C[C@]1(C)C(=O)NCC1CC1	/	/	/	-8%	7%	/
CCOC(=O)c1c(NC(=O)CCC(=O)O)sc2c1CCCCC2	2%	3%	?	25%	-7%	13%
Cc1cc(C(=O)NNC(=S)NCc2ccccc2)cs1	-9%	13%	-1%	-23%	-4%	5%
Clc1ccc2nc(-c3ccccn3)c(Nc3ccc4c(c3)OCO4)n2c1	-7%	-12%	-8%	7.9µM*	?	7%
FC(F)(F)c1cnc(NNC(=S)Nc2ccccc2Cl)c(Cl)c1	-22%	-40%	?	?	10µM*	-4%
CCc1c(C(=O)NNC(=S)NCC2CCCO2)csc1C (centres undefined)	6%	12%	3%	?	?	-4%
O=C(CN1C(=O)NC2(CCCCCC2)C1=O)N1CCN(c2ccccc2)CC1	-3%	0%	0%	/	/	-3%
C=CCNC(=S)N/N=C(\C)c1ccc(-n2ccnc2)cc1	-9%	?	-3%	3.2µM*	7.1µM*	?
Cn1c(NC2CCCCC2)cc(=O)n(C)c1=O	-4%	21%	8%	-15%	-4%	-5%
CC1C/C(=C\c2cccnc2)C(=O)/C(=C/c2cccnc2)C1 (centres undefined)	-12%	-45%	?	1.1µM*	0.63µM*	-6%
CCN(c1ccccc1)S(=O)(=O)c1ccc(NC(=S)NC(=O)c2cccs2)cc1	-4%	-31%	2%	3.2µM*	7.1µM*	1%
S=C(N/N=C/c1ccccc1)N1CCOCC1	-3%	-41%	3%	0.4µM*	2.5µM*	-3%
[O-][N+]1=c2ccc(Nc3ccccc3)cc2=NC12CCCCC2	-10%	-54%	?	10µM*	13µM*	-8%
O=C(NCCc1ccccc1)c1ccc2c(c1)OCO2	-17%	-35%	?	2.8µM*	5µM*	-2%
COc1ccccc1/C=N/Nc1cc(C)nc2ccc(C)cc12	1%	-9%	-9%	13%[1.91 µM]	-1%	-2%
N#C/C(=C(/O)CN1CCOCC1)c1nc2ccccc2s1	6%	23%	0%	22%	-1%	2%
O=C(Cn1ncn2c(cc3ccccc32)c1=O)NCc1ccco1	-13%	-39%	0%	5.6µM*	-9%	2%
COc1ccc(-n2c(-c3ccc(Cl)cc3)c[n+]3c2CCCCC3)cc1	?	0%	1%	31%	-11%	4%
O=C(O)C1CCC[C@@H]2[C@@H]3CC(CN12)[C@@H]1CCCCN1C3 (some centres undefined)	/	/	/	-13%	-1%	/
Cc1ccc(-c2nnc(NC(=O)Cc3ccc(F)cc3)o2)c(C)c1	-12%	-32%	2%	1.4µM*	1.3µM*	7%
Cc1cnc(CNc2cc(-c3ccccc3C)ncn2)cn1	/	/	/	-18%	25%	/
N/C(=N\OC(=O)N1CCOCC1)c1ccc(Cl)cc1	-13%	19%	?	-38%	?	4%
